Rows were chosen to be rich in hits. Some 2.1% of all compounds tested hit in one or more screens of this group.
EBV LMP1 NFkB: reduces LMP1-driven NF-kappaB luciferase signal; LMP1-induced NF-kappaB luciferase reporter cells, luminescence; inhibition, % at 12.5 µM; actives 0.69% (n = 350,000); AID 504558; in the data active = inhibition above about 41%; inconclusive = no clear call, values can overlap the other calls;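 also: 0% = neutral control wells and 100% = reference inhibitor control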
TRPM1 prom inh: inhibitors of MITF-driven TRPM1 promoter in melanoma cells; inhibition, % at 12.5 µM; SK-MEL-5 TRPM1 promoter luciferase, 24 h; actives 0.83% (n = 330,000);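 active = mean inhibition across replicates of 60% or more, whatever share of single replicates reaches that level; inconclusive = some that reach 60%, reason not given; inactive = mean inhibition across replicates below 60%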
Shn3 inh set2: inhibitors of Schnurri-3 3'UTR reporter in osteoblasts; Clone20 osteoblast Shn3 3'UTR firefly luciferase, 24 h; inhibition, % at 12.5 µM; actives 0.52% (n = 360,000); AID 588674;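 active = mean inhibition of at least 75% with every replicate also reaching 75%; inconclusive = mean inhibition at least 75% but some replicate below; inactive = mean inhibition below 75%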;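 also: 0% = median of neutral control wells and 100% = pilot-screen positive control compound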
aSyn UTR inh: 5' untranslated region of α-synuclein, MLPCN primary screen | alpha-synuclein 5'UTR reporter, inhibitor activity | inhibition, % (tested at 7.5 µM) | actives 0.82% (n = 300,000); in the data active = inhibition above about 60%; inconclusive = no clear call, values can overlap the other calls;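 also: H4 neuroglioblastoma cells stably carrying SNCA 5'UTR luciferase fusion; 0% = DMSO wells and 100% = positive control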
PAX8 reporter: PAX8 transcriptional activity inhibition; actives 1.2% (n = 360,000); RMG-I TPO-luciferase reporter, SteadyGlo, 24 h; inhibition, % at 12.6 µM;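 active = mean replicate inhibition at least 60% with every replicate also reaching 60%; inconclusive = only one of the two criteria is met; inactive = mean below 60% and not all replicates reaching 60%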;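 also: luciferase light reporting Pax8 driven TPO promoter activity; plate controls were median of neutral control wells for no effect and mitoxantrone controls for full effect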
* = called active by the depositor; ? = inconclusive; · = no result given; ! = not active in a repeat.

SMILES	EBV LMP1 NFkB	TRPM1 prom inh	Shn3 inh set2	aSyn UTR inh	PAX8 reporter
C[C@@H]1CN([C@H](C)CO)C(=O)Cc2cc(NC(=O)Nc3ccc4c(c3)OCO4)ccc2O[C@@H]1CN(C)CC1CCCCC1	·	·	·	·	30
C[C@@H]1CCCCO[C@H](CN(C)Cc2ccc(Cl)c(Cl)c2)[C@H](C)CN([C@@H](C)CO)C(=O)c2cc(NS(=O)(=O)c3ccc(Cl)cc3)ccc2O1	·	·	·	·	95*
CC(=NNC(=S)N1CCC1)c1ccccn1	50*	69*	92*	·	94*
COc1ccc(-n2nc3cc(N)c(Br)cc3n2)cc1	-65	-31	-102	-164	-41
O=C(C[C@@H]1CC[C@@H]2[C@H](COC[C@H](O)CN2C(=O)Nc2ccc(C(F)(F)F)cc2)O1)NC1Cc2ccccc2C1	·	·	·	·	-2
c1ccc(CSc2nnc(Cc3ccccn3)o2)cc1	-4	-22	-24	-55	65*
CC1(C)N=C(N)N=C(N)N1c1cccc(CN)c1	-5	-37	5	-1	-4
O=C(Nc1ccc(Cl)cn1)c1cc2ccccc2o1	-13	-16	3	-14	·
COc1cc(NC(=O)c2ccccc2)ccc1NC(=O)c1cc2ccccc2o1	-6	-10	46	-10	-9
Cc1ccc(CNC(=O)c2ccc3nc4[nH]c5ccccc5c4nc3c2)cc1	·	·	·	28	2
COc1ccc(-c2sc3cc(OC)c(OC)cc3c2C#CCCO)cc1	-10	-18	22	·	9
O=C(NCc1ccccn1)[C@@H]1CCCN1C(=O)[C@@H]1CCCN1C(=O)c1cccc(Cl)c1	·	·	·	·	2
COc1ccc(Nc2cc(C)nc(NCc3ccccc3)n2)cc1	8	19	89*	-10	8
O=C1N(O)C2(C=CCCC2)/C(=N\O)C12CCCCC2 (stereo not drawn)	-1	7	3	-8	-1
C[C@H]1CN([C@@H](C)CO)S(=O)(=O)c2ccc(/C=C/c3ccccc3)cc2O[C@@H]1CN(C)Cc1cccnc1	·	·	·	·	86*
O=C(Nc1ccc(-c2nc3ccccc3[nH]2)cc1)C1CCCO1 (stereo not drawn)	3	7	-18	77*	·
COc1ccc(O)c(-c2cc(-c3ccc(F)cc3)n[nH]2)c1	-28	-43	-103	-121	-103
NS(=O)(=O)c1ccc(CCNC(=O)CC(c2ccccc2)c2ccccc2)cc1	1	-2	-1	-4	45
CCOC(=O)c1ccc(NC(=O)c2nc(S(=O)(=O)Cc3ccccc3)ncc2Cl)cc1	10	78*	96*	?	22
CC(=O)Nc1ccc(OCc2cccc3ccccc23)cc1	9	3	10	92*	22
CC(C)NC(=O)Nc1ccc2c(c1)C(=O)N([C@@H](C)CO)C[C@H](C)[C@@H](CN(C)C(=O)CCCN(C)C)OCCCC[C@H](C)O2	·	·	·	·	-12
CC(=O)Nc1nc2ccccc2n1Cc1ccccc1Cl	-38	-8	6	87*	36
COc1ccc(S(=O)(=O)NC(=O)C2(C)CCN2C(=O)c2c(C)noc2C)cc1 (stereo not drawn)	·	·	-10	·	-13
COc1cc2ccccc2cc1C(=O)Nc1sc2c(c1C(N)=O)CCN(C(C)C)C2	-18	46	5	102*	·
O=C(N/N=C/c1c(O)ccc2ccccc12)c1ccc(Br)o1	61*	60	83	106*	60
SMILES	EBV LMP1 NFkB	TRPM1 prom inh	Shn3 inh set2	aSyn UTR inh	PAX8 reporter
CCOc1ccc(CC2c3cc(OCC)c(OCC)cc3CCN2C(=O)c2cc(OC)c(OC)c(OC)c2)cc1OCC (stereo not drawn)	9	3	34	45	11
C[C@H](CO)N1C[C@H](C)[C@@H](CN(C)S(=O)(=O)c2cccs2)Oc2ccc(N(C)C)cc2CC1=O	·	·	·	·	-3
CCn1cc(CN(C)S(=O)(=O)c2cccc([N+](=O)[O-])c2)cn1	-3	1	-5	10	1
O=[N+]([O-])c1ccc(Sc2cccc3cccnc23)c([N+](=O)[O-])c1	-98	76*	93*	-5	·
O=C(CCl)Nc1cccc(Oc2ccccc2)c1	-20	66*	-11	-17	15
CC(C)(O)C#Cc1ccc(C(=O)N2CCCC(CCC(=O)NCc3ccccc3F)C2)cc1 (stereo not drawn)	0	-6	-3	-1	20
Cc1ccc(S(=O)(=O)Nc2ccc3c(c2)C(=O)N([C@@H](C)CO)C[C@H](C)[C@@H](CN(C)C(=O)Nc2cccc4ccccc24)OCCCC[C@@H](C)O3)cc1	·	·	·	·	81*
C[C@H]1CCCCO[C@H](CN(C)Cc2ccccc2)[C@@H](C)CN([C@@H](C)CO)C(=O)c2cc(NC(=O)Cc3ccccc3)ccc2O1	·	·	·	·	-29
CCN(C(=O)COC(=O)/C=C/c1ccc(Cl)c(Cl)c1)c1c(N)n(Cc2ccccc2)c(=O)[nH]c1=O	9	·	25	·	-1
CCCCN1C(=N)N([C@@H](C)CN2CCC[C@H]2CN2C(N)=NC[C@H]2CC(C)C)C[C@H]1Cc1ccccc1	-1	-16	-11	·	22
CCc1n[n+](CC(=O)c2ccccc2)c(N)s1	52*	-7	23	·	30
O=C(Nc1ccc(-c2nc3ncccc3o2)cc1)c1ccc([N+](=O)[O-])o1	-2	77*	97*	100*	10
COc1cc(C(=O)NCc2cccs2)ccc1OCc1c(C)noc1C	4	·	21	·	-8
C=CCNc1nc(-c2ccccn2)nnc1-c1ccccc1	-41	78*	91*	59	?
COc1cc(/C=N/NC(=O)c2cc(C3CC3)[nH]n2)ccc1O	-4	-19	·	9	-6
C[C@@H]1CN([C@@H](C)CO)C(=O)c2cccc(NC(=O)C3CCOCC3)c2O[C@@H]1CN(C)C(=O)Nc1ccc2c(c1)OCO2	·	·	·	·	-15
C=CC(=O)Nc1ccc(Nc2nc(NC3CCC(N(C)C)CC3)nc3c2ncn3C(C)C)cc1 (stereo not drawn)	79*	86*	94*	·	·
COc1ccc(S(=O)(=O)Nc2ccc3c(c2)C(=O)N([C@@H](C)CO)C[C@H](C)[C@@H](CN(C)Cc2ccc(Cl)c(Cl)c2)OCCCC[C@@H](C)O3)cc1	·	·	·	·	71*
CCOc1ccc(NC(=O)CN(C)c2ccc(S(=O)(=O)N3CCOCC3)cn2)cc1OCC	6	0	7	-8	·
CCOc1ccccc1C(=O)N[C@H](C(=O)OCc1cc([N+](=O)[O-])cc2c1OCOC2)C(C)C	49*	9	1	3	7
CCCCCc1cc(=O)oc2c(C(CCN3CCCC3)c3cc(OC)c(OC)c(OC)c3)c(OC)cc(OC)c12 (stereo not drawn)	-51	95*	0	14	2
Cn1c(=N)n(CC(=O)c2ccc(F)cc2)c2ccccc21	15	36	59	76*	-49
COc1ccc(C(=O)N2C[C@@H]3[C@H](c4ccccc42)[C@@H](CO)N3Cc2ccc(Cl)cc2)cc1	·	·	·	·	19
CCCCCCCN1C2=NCCCN2c2ccccc21	3	1	87*	8	6
CCCn1c(=O)c2c(ncn2C)n(CCC)c1=O	-1	5	3	·	-1
CN1C(=O)c2cccc(NCCCCCCN3C(=O)c4ccccc4C3=O)c2C1=O	20	15	88*	23	·

Source: PubChem (Broad Institute)
